# Laboratory results as given in PubChem BioAssay (NCATS).
# Inconclusive results are not listed. The source made the active and inactive calls. Calls follow the shape of the dose curve; as a rule, active = well fitted inhibition curve with a large enough effect; inconclusive = small, poorly fitted or top-dose-only effect; inactive = flat fitted curve, though single readings scatter.
# Tested on: CRL-7250
# Assay: qHTS assay to identify novel small-molecules to repurpose for Merkel cell carcinoma treatment (AID 1296009); also: nearly all actives have a fitted effect of over 60% in size
# Details: MCC and control cell lines, CellTiter-Glo viability, 72 h; series mostly up to 92 µM; activity change, negative = cytotoxicity: at the top concentration
# In short: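 Dose-response viability screen; 72 hr exposure at 37 degree celsius; CellTiter-Glo added, 10 min room temperature, luminescence read; RLUs scaled between no-cell and DMSO wells.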
row,Structure (SMILES),outcome
1,C1=Cc2ccccc2C(=C2CCN(CCCCc3nn[nH]n3)CC2)c2ccccc21,inactive
2,C=C1CCC2(OC1)OC1CC3C4CC=C5CC(O)CC(O[C@@H]6OC[C@@H](O)[C@H](O)[C@H]6O)C5(C)C4CCC3(C)C1(O)C2C (some centres undefined),inactive [at 17.4 µM]
3,COc1cc(/C=C/C(=O)O[C@H]2[C@H](O)[C@@H](CO)O[C@@]2(CO)O[C@H]2O[C@H](COC(=O)c3ccc(O)cc3)[C@@H](O)[C@H](O)[C@H]2O)cc(OC)c1OC,inactive [at 17.4 µM]
4,COc1cccc(C(=O)N2CCN(C(=O)COc3cccc(C)c3)CC2)c1OC,inactive
5,CC1(C)CCCC2(C)C=C(C(=O)O)C(O)CC12 (centres undefined),inactive
6,CCC(COC)n1nnc2c(Nc3ccc(OC)cc3C)nc(C)cc21 (centres undefined),inactive
7,O=c1c2cccnc2n(-c2cccc([N+](=O)[O-])c2)c(=O)n1Cc1ccncc1,inactive
8,C=C1CCC2[C@@](C)(C=O)CCC[C@]2(C)[C@H]1CC/C(C)=C/CO (some centres undefined),inactive
9,COc1cc(CC2COC(c3ccc(OC4OC(CO)C(O)C(O)C4O)c(OC)c3)C2CO)ccc1O (centres undefined),inactive [at 17.4 µM]
